Active and inactive are the calls of the source.
Legend:
Albumin (Bos taurus) = Albumin (Bos taurus) (UniProt P02769); assay: bovine serum albumin binders on microarray, profiling panel, artefact control for SMM control protein annotation, biochemical, small-molecule microarray, Alexa647 label, 635/667 nm fluorescence (AID 1118); conditions: BSA-A647 binding, fluorescence 635 nm, higher = more signal;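 further: score merges 667 nm emission intensity and signal-to-noise per printed compound spot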
[1] = small-molecule microarray binders of probe aXIP, primary screen, biochemical, NeuroSMM set, 635/667 nm fluorescence (AID 1119); conditions: higher = more signal, called active from +8 up or from −8 down;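 further: probe is the protein aXip251-270 applied at 1 µg/mL to compound-printed slides; binding of probe to printed compounds measured as 667 nm fluorescence plus signal to noise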
[2] = small-molecule binders of probe aNOTCH3, primary screen, biochemical, small-molecule microarray, 635/667 nm fluorescence (AID 1120); conditions: higher = more signal;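 further: probe is a biotin-tagged antibody raised against NOTCH3 rather than NOTCH3 protein; score merges spot fluorescence near 667 nm with spot signal to noise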
[3] = small-molecule binders of probe aNOTCH2, primary screen, biochemical, small-molecule microarray, 635/667 nm fluorescence (AID 1121); conditions: higher = more signal;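 further: score merges feature fluorescence read at 667 nm with its signal to noise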
[4] = molecular target: Carbonic anhydrase 2 (Homo sapiens) (UniProt P00918); assay: CAII small-molecule binders, profiling panel, biochemical, small-molecule microarray, Alexa647-labelled CAII (AID 1122); conditions: CAII-A647 binding fluorescence, higher = more signal
[5] = COS7 lysate on small-molecule microarray, probe aHis, 635 nm (AID 1123); conditions: COS7 cell lysate, fluorescence, higher = more signal;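 further: z-score combines 667nm fluorescence intensity with signal-to-noise per printed compound spot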
[6] = compound binding in COS7 lysate, probe aLAP1, primary screen, cell lysate, small-molecule microarray (AID 1124); conditions: probe aLAP1, fluorescence, higher = more signal;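 further: lysate comes from COS7 cells expressing LAP1 and is applied at 0.3 µg/mL; score merges spot fluorescence near 667 nm with signal-to-noise over triplicate slides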
Sam68 (KHDRBS1) = assay: Sam68 small-molecule binders, primary screen, biochemical, small-molecule microarray, 635 nm fluorescence (AID 1125); conditions: small-molecule microarray binding, higher = more signal;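 further: score merges 667 nm channel intensity with signal to noise over triplicate slides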
[7] = system: Chordin-like protein 2 (CHRDL2); assay: CHRDL2 small-molecule binders, primary screen, biochemical, small-molecule microarray, 635 nm fluorescence (AID 1126); conditions: small-molecule microarray binding, fluorescence 635 nm; higher = more signal;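 further: printed compound slides probed with Chrdl2 protein at 4 µg/mL for 1 h at 4 C; score merges 667 nm emission intensity with signal to noise over three replicate slides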
[8] = molecular target: Concanavalin-A (Canavalia ensiformis) (UniProt P02866); assay: ConA small-molecule binders, primary screen, artefact control for SMM control protein annotation, biochemical, small-molecule microarray, Alexa647 label, 635 nm (AID 1127); conditions: ConA-A647 binding fluorescence, higher = more signal;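 further: z combines 667 nm emission intensity with signal-to-noise across three replicate slides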
Concanavalin-A (Canavalia ensiformis), sequence (P02866 whole entry, looked up): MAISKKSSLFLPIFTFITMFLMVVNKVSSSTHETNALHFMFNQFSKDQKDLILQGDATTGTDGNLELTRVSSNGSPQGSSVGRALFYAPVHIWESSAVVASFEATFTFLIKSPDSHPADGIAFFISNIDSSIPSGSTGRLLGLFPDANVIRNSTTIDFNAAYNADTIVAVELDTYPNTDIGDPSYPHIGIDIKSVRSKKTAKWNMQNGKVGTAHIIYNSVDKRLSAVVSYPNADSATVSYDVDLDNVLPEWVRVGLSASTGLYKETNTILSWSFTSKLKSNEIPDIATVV

[9] = anti-His antibody binders, primary screen, artefact control for SMM control protein annotation, biochemical, small-molecule microarray, 635 nm fluorescence (AID 1128); conditions: anti-His Alexa647 antibody binding, higher = more signal;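 further: score merges feature fluorescence with signal-to-noise for each printed compound spot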
[10] = system: Human papillomavirus type 1a E7 protein (residues 1-88); assay: HPV1a E7 small-molecule binders, primary screen, biochemical, small-molecule microarray, residues 1-88, 635 nm (AID 1129); conditions: small-molecule microarray binding, fluorescence 635 nm; higher = more signal
[11] = molecular target: Focal adhesion kinase 1 (Homo sapiens) (UniProt Q05397); assay: small-molecule microarray binders of FAK, primary screen, biochemical, 635/667 nm fluorescence, BSA, DTT (AID 1130); conditions: PTK2 binding, 635 nm fluorescence, higher = more signal;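 further: composite of spot emission at 667 nm and signal to noise over triplicate slides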
Focal adhesion kinase 1 (Homo sapiens), sequence (Q05397 whole entry, looked up): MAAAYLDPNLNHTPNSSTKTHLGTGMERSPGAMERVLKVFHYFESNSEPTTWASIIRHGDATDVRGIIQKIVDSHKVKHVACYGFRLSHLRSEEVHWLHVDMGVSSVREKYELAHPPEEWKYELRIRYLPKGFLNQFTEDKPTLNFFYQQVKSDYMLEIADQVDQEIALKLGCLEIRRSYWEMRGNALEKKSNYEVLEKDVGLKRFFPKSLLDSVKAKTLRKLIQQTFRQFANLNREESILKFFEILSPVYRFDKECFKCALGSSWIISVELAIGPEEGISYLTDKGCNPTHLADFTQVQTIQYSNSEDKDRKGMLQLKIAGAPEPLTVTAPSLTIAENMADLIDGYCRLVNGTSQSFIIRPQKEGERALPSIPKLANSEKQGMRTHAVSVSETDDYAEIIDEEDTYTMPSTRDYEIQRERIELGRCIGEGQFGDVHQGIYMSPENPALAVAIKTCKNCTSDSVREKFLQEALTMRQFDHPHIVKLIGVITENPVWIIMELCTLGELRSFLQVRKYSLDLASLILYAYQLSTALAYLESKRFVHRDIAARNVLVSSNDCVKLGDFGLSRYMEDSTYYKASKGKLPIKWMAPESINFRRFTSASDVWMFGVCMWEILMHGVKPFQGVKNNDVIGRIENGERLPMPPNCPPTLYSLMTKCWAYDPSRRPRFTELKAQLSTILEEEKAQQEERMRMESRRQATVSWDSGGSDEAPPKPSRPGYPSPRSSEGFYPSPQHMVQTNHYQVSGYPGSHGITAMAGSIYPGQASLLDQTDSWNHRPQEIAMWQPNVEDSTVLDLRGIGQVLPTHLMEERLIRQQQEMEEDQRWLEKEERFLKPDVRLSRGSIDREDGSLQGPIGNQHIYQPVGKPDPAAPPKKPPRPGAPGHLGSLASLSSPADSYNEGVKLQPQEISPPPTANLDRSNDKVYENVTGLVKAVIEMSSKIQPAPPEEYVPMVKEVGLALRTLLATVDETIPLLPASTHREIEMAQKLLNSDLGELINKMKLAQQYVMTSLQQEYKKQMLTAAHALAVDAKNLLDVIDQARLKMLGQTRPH

[12] = system: Fibrinogen (Alexa647-labelled); assay: fibrinogen binders on compound microarrays, profiling panel, artefact control for SMM control-protein annotation, biochemical, small-molecule microarray, 635/667 nm fluorescence (AID 1131); conditions: fibrinogen-A647 binding fluorescence, higher = more signal;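 further: z-score merges 667 nm fluorescence with per-spot signal-to-noise over triplicate slides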
[13] = molecular target: Follistatin (Homo sapiens) (UniProt P19883); assay: follistatin binders on small-molecule microarrays, primary screen, biochemical, small-molecule microarray, 635/667 nm fluorescence (AID 1132); conditions: FST binding, 635 nm fluorescence, higher = more signal
Follistatin (Homo sapiens), sequence (P19883 whole entry, looked up): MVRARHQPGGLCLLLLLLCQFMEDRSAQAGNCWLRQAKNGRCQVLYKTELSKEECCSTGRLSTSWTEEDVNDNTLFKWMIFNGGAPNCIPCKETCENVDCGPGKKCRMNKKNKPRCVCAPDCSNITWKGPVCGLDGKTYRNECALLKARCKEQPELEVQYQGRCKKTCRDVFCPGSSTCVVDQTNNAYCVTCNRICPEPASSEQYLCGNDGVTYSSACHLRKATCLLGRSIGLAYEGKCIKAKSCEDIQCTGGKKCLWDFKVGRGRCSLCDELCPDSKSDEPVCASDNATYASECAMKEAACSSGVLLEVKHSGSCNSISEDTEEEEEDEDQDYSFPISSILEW

[14] = molecular target: Fibroblast growth factor 2 (Homo sapiens) (UniProt P09038); assay: FGF2 binders on small-molecule microarrays, primary screen, biochemical, small-molecule microarray, 635/667 nm fluorescence (AID 1133); conditions: small-molecule microarray binding, FGF2, fluorescence 635/667; higher = more signal
Fibroblast growth factor 2 (Homo sapiens), sequence (P09038 whole entry, looked up): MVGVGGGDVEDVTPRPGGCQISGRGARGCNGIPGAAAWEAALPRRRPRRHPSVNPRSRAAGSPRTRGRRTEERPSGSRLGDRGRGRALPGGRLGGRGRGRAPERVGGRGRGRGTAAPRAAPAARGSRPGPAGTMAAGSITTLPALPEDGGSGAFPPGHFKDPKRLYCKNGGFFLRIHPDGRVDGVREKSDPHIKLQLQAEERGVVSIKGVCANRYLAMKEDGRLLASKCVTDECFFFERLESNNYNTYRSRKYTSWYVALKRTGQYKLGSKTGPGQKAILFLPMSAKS

[15] = mitochondrial membrane potential change in A549 cells, profiling panel, cell-based, JC-1 fluorescence, basal, 24 h, 100 nL (AID 1138); conditions: higher = more signal;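 further: A549 lung adenocarcinoma cells under basal conditions with no added stimulus; test concentration not given here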
Lefty1 = Lefty1 binders on small-molecule microarrays, primary screen, biochemical, small-molecule microarray, 635/667 nm fluorescence (AID 1139); conditions: small-molecule microarray binding, fluorescence 635/667; higher = more signal
[16] = system: wheat germ agglutinin (Triticum aestivum), Alexa647-labelled; assay: wheat germ agglutinin binders on compound microarrays, profiling panel, artefact control for SMM control-protein annotation, biochemical, small-molecule microarray, 635/667 nm fluorescence (AID 1140); conditions: WGA-A647 binding, 635 nm fluorescence, higher = more signal;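 further: score merges 667 nm feature emission with signal to noise over triplicate slides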
[17] = molecular target: Luciferin 4-monooxygenase (Photinus pyralis) (UniProt P08659); assay: firefly luciferase enzyme inhibitors, primary screen, biochemical, luminescence, purified enzyme, 2006 set (AID 1141); conditions: SteadyGlo luminescence, 30 min, higher = more signal, called active from +8 up or from −8 down;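 further: cell-free assay with purified firefly luciferase at 100 ng per well in PBS; test concentration not given here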
Luciferin 4-monooxygenase (Photinus pyralis), sequence (P08659 whole entry, looked up): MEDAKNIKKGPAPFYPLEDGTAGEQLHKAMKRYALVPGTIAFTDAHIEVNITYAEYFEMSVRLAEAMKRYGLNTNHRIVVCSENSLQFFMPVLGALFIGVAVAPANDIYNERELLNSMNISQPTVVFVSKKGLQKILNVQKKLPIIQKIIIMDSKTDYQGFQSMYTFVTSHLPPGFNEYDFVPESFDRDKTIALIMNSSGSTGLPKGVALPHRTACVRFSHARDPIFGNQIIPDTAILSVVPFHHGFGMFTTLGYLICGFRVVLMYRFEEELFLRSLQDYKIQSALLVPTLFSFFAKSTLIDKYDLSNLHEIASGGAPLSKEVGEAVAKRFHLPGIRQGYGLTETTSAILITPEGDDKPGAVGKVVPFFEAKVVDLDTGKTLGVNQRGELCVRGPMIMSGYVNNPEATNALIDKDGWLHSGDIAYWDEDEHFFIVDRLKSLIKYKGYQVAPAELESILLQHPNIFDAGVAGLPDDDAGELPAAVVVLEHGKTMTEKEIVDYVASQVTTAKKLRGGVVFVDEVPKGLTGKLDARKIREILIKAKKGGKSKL

Albumin (Bos taurus), sequence (P02769 whole entry, looked up): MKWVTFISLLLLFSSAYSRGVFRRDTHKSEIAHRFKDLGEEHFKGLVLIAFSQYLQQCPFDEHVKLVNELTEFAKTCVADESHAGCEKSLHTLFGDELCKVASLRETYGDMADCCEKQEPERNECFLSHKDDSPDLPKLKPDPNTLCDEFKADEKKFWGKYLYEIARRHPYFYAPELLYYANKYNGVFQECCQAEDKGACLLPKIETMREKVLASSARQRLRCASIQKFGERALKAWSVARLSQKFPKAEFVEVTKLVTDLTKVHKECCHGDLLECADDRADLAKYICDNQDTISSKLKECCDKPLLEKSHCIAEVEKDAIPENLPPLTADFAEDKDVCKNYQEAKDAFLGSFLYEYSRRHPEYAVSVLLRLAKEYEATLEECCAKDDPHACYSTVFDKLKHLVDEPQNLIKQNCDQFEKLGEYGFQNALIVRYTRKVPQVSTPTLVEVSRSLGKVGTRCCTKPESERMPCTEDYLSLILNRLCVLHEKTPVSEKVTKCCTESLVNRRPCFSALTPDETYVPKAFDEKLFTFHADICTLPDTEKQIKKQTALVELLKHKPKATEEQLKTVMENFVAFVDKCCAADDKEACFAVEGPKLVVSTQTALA

Compound	composite z-score (Albumin (Bos taurus))	composite Z-score [1]	composite z-score [2]	composite z-score [3]	composite z-score [4]	composite z-score [5]	composite z-score [6]	composite z-score (Sam68 (KHDRBS1))	composite z-score [7]	composite z-score [8]	composite z-score [9]	composite z-score [10]	composite z-score [11]	composite z-score [12]	composite z-score [13]	composite z-score [14]	z-score [15]	composite z-score (Lefty1)	composite z-score [16]	z-score [17]
COc1cc(Cc2cc3c(c(-c4ccccc4)n2)[Si](C(C)C)(C(C)C)OC3)cc(OC)c1OC	-1.25	0.23 (inactive)	-0.0682	-0.0028	0.153	-0.317	-0.27	-1.26	0.296	-0.264	-0.753	-1.33	-0.517	0.107	0.0972	0.542	0.489	-0.194	0.712	-0.111 (inactive)
O=C1O[C@H](c2ccccc2)[C@H](c2ccccc2)N2[C@H]1[C@@H](C(=O)N1CCCCCCC1)[C@]1(C(=O)Nc3ccc(C#CCCO)cc31)[C@H]2c1ccc(O)cc1	0.777	9.39 (active)	2.27	1.18	0.91	4.64	1.53	1.35	1.68	1.17	2.12	1.32	4.55	0.967	1.56	1.71	0.889	1.85	1.68	0.628 (inactive)
COCCOC(=O)N1C(=O)[C@@]2(c3cc(C#CCC(C(=O)OC)C(=O)OC)ccc31)[C@H](C(N)=O)[C@H]1C(=O)O[C@H](c3ccccc3)[C@H](c3ccccc3)N1[C@@H]2c1ccccc1OCCO	0.653	-0.145 (inactive)	-0.0565	0.201	0.593	0.882	-0.155	1.32	1.1	1.15	0.737	1.09	0.225	0.927	1.32	1.57	-0.116	1.26	0.556	-0.617 (inactive)
C=CC[C@]1(C(=O)NCC(O)CO)N=C(c2ccc(OCCCO)cc2)O[C@H]1c1ccccc1CN=[N+]=[N-] (stereo not given in full)	0.0838	0.58 (inactive)	-0.0362	-0.0357	0.522	3.12	0.988	0.605	-1.33	0.148	2.81	1.22	-0.209	-0.204	0.875	0.785	0.895	-0.0497	0.502	-0.154 (inactive)
COc1ccc(CCNC(=O)[C@@]2(c3ccc([N+](=O)[O-])cc3)CC(=O)N(C3CCCCC3)[C@@H]2c2ccc(CO)cc2I)cc1	-0.127	0.931 (inactive)	0.0293	0.0254	0.364	1.52	0.89	0.962	0.252	0.754	0.312	1.19	0.338	-0.0396	1.04	1.24	3.1	0.0241	0.402	-1.28 (inactive)

— PubChem BioAssay
